# Experimental data reported in PubChem BioAssay AID686978 (National Center for Advancing Translational Sciences (NCATS), 2013).
# In all, about 420,000 compounds went through this assay and about 64,000 (15%) were called active. Another 27% or so got no clear call; they are omitted. Only a sample is shown. Values without a mark were called inactive. Calls come from the whole dose curve; as a rule, active = well fitted inhibition curve with a large enough effect; inconclusive = small, poorly fitted or top-dose-only effect; inactive = flat fitted curve, though single readings scatter.
# Test: qHTS for Inhibitors of human tyrosyl-DNA phosphodiesterase 1 (TDP1): qHTS in cells in absence of CPT; note: nearly all actives have a fitted effect of over 55% in size
# Conditions: DT40 Tdp1-/- hTDP1 cells, no CPT, ATP luminescence, 48 h; activity change, negative = growth inhibition: at 46.2 µM (top of the series)
# How it was run: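 Seeded 400 DT40-hTDP1 cells/well (vehicle DMSO, no 20 nM CPT); pinned compounds; ≥48 hr at 37 °C; CellTiter-Glo luminescence as viability measure.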
# % is set by controls: 0 for no effect and ±100 for the full control effect; potency is the fitted concentration of half-maximal effect.
SMILES,"activity change, negative = growth inhibition",Potency
COc1ccc(NS(=O)(=O)c2ccc(NC(C)=O)cc2)cc1OC,,6.51 µM (active)
O=S(=O)(c1ccc(Br)cc1)n1ccc2ccccc21,,18.4 µM (active)
O=C(NCc1cccnc1)c1ccc(CS(=O)(=O)c2ccc(Br)cc2)o1,,14.6 µM (active)
Cc1cccc(C)c1NC(=S)N1CCCCCC1,-7.49%,
O=C(COc1ccc(Cl)cc1)NCCC1=CCCCC1,-14.8%,
CN1C(=O)/C(=N/OC(=O)c2ccccc2Br)c2ccccc21,-28.5%,
Cc1cccc(CCNS(=O)(=O)c2ccc3c(c2)NC(=O)CO3)c1,-17.4%,
O=C(Nc1ccc(F)cc1)C(CCc1ccccc1)N1CCN(CC(=O)N2CCCC2)CC1 (centres undefined),-24.4%,
CCC1CCC/C1=N\NC(=O)c1ccc(Cl)cc1 (centres undefined),-9.86%,
CN=C(c1ccccc1)c1c(C)cccc1C,-12.2%,
CCN1C(=O)[C@@H]2[C@@H](c3ccc(-c4ccccc4)cc3)N3CCCC[C@@]3(C(=O)OC)[C@@H]2C1=O,,16.4 µM (active)
O=S(=O)(c1ccc(Sc2nnc3ccccn23)nc1)N1CCOCC1,-11.4%,
CCC(Sc1nc2n[nH]c(C)c2c(=N)n1-c1ccccc1Cl)C(=O)N(CC)CC (centres undefined),,16.4 µM (active)
CCCC/S(C)=N/S(=O)(=O)c1ccc(C)cc1 (centres undefined),-0.693%,
CSCCC(NS(=O)(=O)/C=C/c1ccccc1)C(=O)N1CCC(C)CC1 (centres undefined),-17%,
Cc1cccc(NC(=S)N2CCC(O)CC2)c1C,3.36%,
CCO/C=C1\C(=O)N(c2ccc(OCC)cc2)C(=O)c2ccccc21,-1.17%,
CC(C)OCCCNC(=O)CN1C(=O)/C(=C/c2ccccc2F)Oc2ccccc21,,10.3 µM (active)
O=C(Nc1nnc(Cc2ccc(Cl)cc2)s1)c1ccncc1,-9.95%,
C(=N/Nc1cc(N2CCOCC2)nc(N2CCOCC2)n1)/c1ccccc1,,20.6 µM (active)
COc1cccc(NC(=O)CSc2nnc(-c3cccnc3)o2)c1,-0.853%,
O=C(NCc1ccccn1)[C@@H]1CCCN1C(=O)[C@@H]1CCCN1C(=O)c1ccccc1,,inactive
CN(Cc1ccccc1)C(=O)COC(=O)/C=C/c1ccc2c(c1)OCO2,5.6%,
CSc1ccccc1NC(=O)C(C)N1C(=O)c2ccccc2S1(=O)=O (centres undefined),-7.02%,
Cc1c(Cl)cnc(NC(=O)COC(=O)C2CCCC2)c1Cl,14.7%,
COc1cc(OC)cc(-c2nnc(SCC(=O)Nc3ccc(C(=O)O)cc3)s2)c1,-25.9%,

SMILES,"activity change, negative = growth inhibition",Potency
C/C=C(\C)C(=O)O[C@H]1CC(C)=C2C(=O)C=C(C)C2[C@@H]2OC(=O)[C@@](C)(OC(=O)C=C(C)C)C21 (some centres undefined),5.36% [at 9.04 µM],
CC(=O)c1ccc(NC(=O)C(C)N(C)CC(=O)Nc2ccccc2Cl)cc1 (centres undefined),-1.04%,
COc1ccc(C(=O)C2CCCN(C(=O)c3ccc(OC)o3)C2)c(C)c1 (centres undefined),,16.4 µM (active)
COCCNC(=O)CSc1nc2c(n1-c1ccccc1)CCCC2,-11.9%,
C#Cc1ccc(NC(=O)C2(C)CCN2C(=O)Cc2ccc(-c3ccccc3)cc2)cc1 (centres undefined),,20.6 µM (active)
Cc1ccc2c(c1)N(CC(=O)NCCc1ccc(Cl)cc1)C(=O)c1cccnc1O2,,1.16 µM (active)
O=C(CN1CCOC1=O)N1CCCC(Nc2ccc(F)c(F)c2)C1 (centres undefined),-0.497%,
CCOC(=O)c1cn(Cc2cccc(C)c2)nn1,-21.4%,
COc1ccc(C(=O)NC2CCN(C(=S)Nc3ccccc3)CC2)cc1,-19.5%,
COc1cc2ccccc2cc1C(=O)N1CCOCC1,3.89%,
Oc1cccc2ccc(/C=C/c3ccc(Br)s3)nc12,,0.082 µM (active)
CSc1ncnc2c1ncn2CCCNCc1ccco1,-3.83%,
CCCCC(NS(=O)(=O)c1ccc(C)cc1)C(=O)Oc1ccc2c3c(c(=O)oc2c1)CCC3 (centres undefined),-29%,
COc1ccc(CCNC(=O)COc2ccc3c(c2)OCO3)cc1,-8.14%,
COc1ccc(C(=O)NCC(=O)N/N=C/c2ccc([N+](=O)[O-])o2)cc1OC,,5.17 µM (active)
C/C(N)=C(/C#N)C(=O)COC(=O)C1=NN(c2ccccc2)C(=O)CC1,4.78%,
O=C(Nc1ccccc1N1CCOCC1)c1csc2c1CCCC2,-4.52%,
CCOC(=O)N1CCN(Cc2nc3cc(NC(C)=O)ccc3n2C)CC1,0.858%,
CCn1c(-c2ccncc2)n[nH]c1=S,-1.03%,
Cc1cc(N2CCN(c3ccc(F)cc3)CC2)n2ncnc2n1,,16.4 µM (active)
CC(C)[C@H](NC(=O)N1CCn2c1nc1ccccc12)C(=O)NCc1ccc2c(c1)OCO2,-15.7%,
O=C(NCC1(N2CCCCC2)CCCCC1)c1ccc(NS(=O)(=O)c2ccc(F)cc2)cc1,-12.2%,
Cc1cc(C(=O)N2CCN(c3ccccn3)CC2)c(C)o1,,12.6 µM (active)
O=C(NCCOc1ccccc1)c1ccccc1F,6.64%,
CCN(CC)c1ccc(NC(=O)Cn2nc3c(cc2=O)CCCC3)c(C)c1,-5.62%,
C/C(=N\NC(=O)C(N)=O)c1ccc2c(c1)OCCO2,3.69%,

SMILES,"activity change, negative = growth inhibition",Potency
Cn1nc(-c2ccc(Cl)cc2)c2cc(C(=O)NCc3ccco3)sc21,,20.6 µM (active)
CCCCN(CC)CCCNC(=O)c1ccc(CSc2nc3ccncc3[nH]2)cc1,-13.3%,
CCOc1ccc(CCN2C(=O)C(=O)N([C@@H](Cc3ccc(O)cc3)CN3CCC[C@H]3CN3C(=O)C(=O)NC[C@@H]3CC(C)C)C[C@@H]2Cc2ccccc2)cc1,-19.2%,
CC(C)Oc1ccc(C(CC(=O)N2CCOCC2)C(C)C)cc1 (centres undefined),13.9%,
Fc1cccc2ncnc(OCc3ccccc3)c12,0.0434%,
CCOC(=O)CCc1c(C)c2ccc(OCc3nn[nH]n3)c(C)c2oc1=O,18.3%,
NS(=O)(=O)c1ccc(CNC(=S)NC(=O)c2ccco2)cc1,-21.3%,
CC(=O)Nc1nc(C)c(-c2csc(Nc3ccc(S(N)(=O)=O)cc3)n2)s1,-28.2%,
CCN(C(=O)COC(=O)Cc1c(F)cccc1Cl)c1c(N)n(Cc2ccccc2)c(=O)[nH]c1=O,-19.8%,
O=C(CSCc1ccccc1)N1CCc2ccccc21,-12.2%,
C/C(=N\NC(=O)CC(C)C)c1c(C(F)(F)F)[nH]n(-c2nc3ccccc3s2)c1=O,-8.53%,
O=C(c1ccncc1)N1CCN(S(=O)(=O)c2cccc([N+](=O)[O-])c2)CC1,2.95%,
CCCn1nc(Oc2nc(NC(C)C)nc(N(C)C)n2)ccc1=O,8.56%,
O=C(COC(=O)c1c2c(nc3ccccc13)CCCC2)c1ccc(Br)s1,,7.31 µM (active)
O=C(NN=C1CCC(=NNC(=O)c2cccnc2)CC1)c1cccnc1,15%,
CC1=NOC(=O)/C1=C\c1ccccc1,-19.8%,
Cn1cccc1C(=O)N1CCC2(CC1)CN(c1cccc(-c3ccccc3)c1)C2,,16.4 µM (active)
Cn1cc(/C=C/C(=O)N2CCCC(C(=O)c3ccc(C(F)(F)F)cc3)C2)cn1 (centres undefined),-27.1%,
Fc1ccc(-c2csc(-c3ccc(C4SCCS4)cc3)n2)cc1F,,inactive
CCc1ccc(CNC(=O)CCc2nc(-c3cccs3)no2)cc1,-19.3%,
C[C@H]1CN([C@@H](C)CO)S(=O)(=O)c2ccc(Br)cc2O[C@H]1CN(C)C(=O)c1cnccn1,-0.338%,
Cc1[nH]n(C)c(=O)c1C(=O)c1c(-c2c(Cl)cccc2Cl)noc1C,-8.02%,
C=CCn1c(CCNC(=O)c2cccs2)n[nH]c1=S,-7.36%,
CC(C)NC(=O)C(=O)NCCCOC(C)C,-0.626%,
CCC(=O)Nc1cc(C(F)(F)F)ccc1N1CCCC1,-2.98%,
CSc1ncc(Sc2ccccc2)c(C(=O)O)n1,2.57%,

SMILES,"activity change, negative = growth inhibition",Potency
COc1ccc(-c2nc3cnc(Oc4ccccc4)nc3n(Cc3cccs3)c2=O)cc1,-4.39%,
COc1ccc(NS(=O)(=O)c2cc(NC(=O)c3ccc(S(=O)(=O)N(C)C)cc3)ccc2N2CCOCC2)cc1,-17.8%,
CS(=O)(=O)N(CC(=O)NCc1ccco1)c1ccc2c(c1)OCO2,-0.836%,
C/C(=N/OC(=O)c1cccc(C(F)(F)F)c1)c1cnccn1,0.852%,
CC(=O)c1c(C)[nH]c(C(=O)COc2ccc3c(C)cc(=O)oc3c2)c1C,,20.6 µM (active)
CSc1ccccc1NC(=O)CCS(=O)(=O)c1nc(-c2cccs2)cc(C(F)(F)F)n1,,11.6 µM (active)
COC(=O)CN1C(=O)[C@H]2[C@@H](/C=C/c3ccccc3)N3C(=O)CN(Cc4ccccc4)C(=O)[C@@]3(Cc3ccccc3)[C@H]2C1=O,-15.4%,
Cc1ccccc1OCC(=O)Nc1c(C(=O)Nc2ccccc2F)oc2ccccc12,-18.9%,
COc1ccccc1C1=CC(=O)CCC1,-12%,
C[C@H](CO)N1C[C@H](C)[C@H](CN(C)C(=O)Nc2ccc3c(c2)OCO3)Oc2ncc(Br)cc2C1=O,-3.88%,
CCCC(=O)N1CCC1(C)C(=O)NS(=O)(=O)c1ccc(Cl)cc1 (centres undefined),-1.28%,
Cc1nnc(SCC(=O)NNC(=O)c2ccc(Cl)cc2)n1CC1CCCO1 (centres undefined),-3.71%,
CC(C)(C)NC(=O)C(=O)NCc1ccncc1,,inactive
CC1CCCN(c2csc3ccc(F)cc3c2=O)C1 (centres undefined),-5.98%,
COC(=O)c1ccc(NC(=O)CSc2nnc(-c3ccncc3)n2C)cc1,-0.574%,
Cc1nc(N)nc(Cl)c1CCC1OCCO1,-6.83%,
O=C(NCCOCc1ccc(Cl)cc1)c1ncn[nH]1,-12.1%,
Cc1cc(=O)c2ccc(NC(=O)c3ccccc3)cc2[nH]1,10.8%,
C=CCNC(=S)NNC(=O)c1cc(Cl)ccc1OC,3.87%,
CC(Nc1ccccc1)c1cccnc1 (centres undefined),4.56%,
CC(=O)c1ccc(S(=O)(=O)NC2CC(=O)N(c3ccc4c(c3)OCCO4)C2)cc1 (centres undefined),-14.5%,
Cc1cc(C)cc(NS(=O)(=O)c2ccc(F)cc2)c1,-29.8%,
Cc1oc2nc(SCC(=O)NCc3cccnc3)nc(N)c2c1C,0.424%,
CCCNC(=O)C(CC)n1nc(CC)n2c(cc3oc(C)cc32)c1=O (centres undefined),,20.6 µM (active)
CC1(C)C/C(=C(/C#N)C(N)=O)CCO1,-3.81%,
CC(C)C1CC2=C(C(=O)OC(C)(C)O2)C(c2ccc(F)cc2)O1 (centres undefined),-0.527%,
